Test results published in PubChem BioAssay (EPA / NIEHS).
Active and inactive are the calls of the source. How the source made its calls: active means hit-call score of the fitted dose curve at least 0.9, where 1 is the maximum; inactive means score below 0.9.

What was measured:
[1] = read-out: Cyclin D2 (CCND2), CCND2 (gene 894); assay: LTEA_HepaRG_CCND2: Life Technologies and Expression Analysis (LTEA) Assay for Cyclin D2 (CCND2) using HepaRG (AID 2283449); conditions: mRNA level, 48 h; actives raise or lower the signal;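 further: CCND2 transcript measured by TaqMan qRT-PCR and normalised to three housekeeping genes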
How it was run: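 HepaRG, 48 h dosing, 8-pt half-log curve from 100 uM, 0.5% DMSO; duplicate wells. Readout: CCND2 transcript by microfluidic qRT-PCR, housekeeping-normalised; bidirectional fit vs DMSO baseline.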

[2] = read-out: Cyclin Dependent Kinase Inhibitor 1A (CDKN1A), CDKN1A (gene 1026); assay: LTEA_HepaRG_CDKN1A: Life Technologies and Expression Analysis (LTEA) Assay for Cyclin Dependent Kinase Inhibitor 1A (CDKN1A) using HepaRG (AID 2283450); conditions: mRNA level, 48 h; actives raise or lower the signal
How it was run: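 Expression quantified by Fluidigm qRT-PCR with ACTB, GAPDH and POLR2A normalization, fitted bidirectionally against 0.5% DMSO. Cells: HepaRG, plated 48 h then treated 48 h in serum-free induction medium, top concentration 100 uM with half-log dilutions.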

[3] = read-out: Cyclin D1 (CCND1), CCND1 (gene 595); assay: LTEA_HepaRG_CCND1: Life Technologies and Expression Analysis (LTEA) Assay for Cyclin D1 (CCND1) using HepaRG (AID 2283451); conditions: mRNA level, 48 h; actives raise or lower the signal
How it was run: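 Expression of CCND1 was quantified by qRT-PCR on Fluidigm arrays using ACTB, GAPDH and POLR2A as reference genes. HepaRG cultures, plated 48 h beforehand, were dosed for 48 h at up to 100 uM (half-log, 8 points) in 0.5% DMSO.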

[4] = read-out: catalase (CAT), CAT (gene 847); assay: LTEA_HepaRG_CAT: Life Technologies and Expression Analysis (LTEA) Assay for catalase (CAT) using HepaRG (AID 2283452); conditions: mRNA level, 48 h; actives raise or lower the signal
How it was run: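 HepaRG cells in serum-free induction medium, 0.5% DMSO vehicle, exposed 48 h in duplicate over 8 half-log concentrations from 100 uM. CAT mRNA measured by qRT-PCR, normalized to ACTB, GAPDH, POLR2A; bidirectional fit versus DMSO.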

[5] = read-out: CFLAR gene, CFLAR (gene 8837); assay: LTEA_HepaRG_CFLAR: Life Technologies and Expression Analysis (LTEA) Assay for CFLAR gene using HepaRG (AID 2283455); conditions: mRNA level, 48 h; actives raise or lower the signal
How it was run: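 qRT-PCR read-out (Fluidigm/TaqMan) of CFLAR mRNA, normalized to three housekeeping genes, in differentiated human HepaRG cells after 48 h chemical exposure; 8-point half-log series from 100 uM in 0.5% DMSO; bidirectional curve fitting versus DMSO.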

[6] = read-out: Forkhead box O1 (FOXO1), FOXO1 (gene 2308); assay: LTEA_HepaRG_FOXO1: Life Technologies and Expression Analysis (LTEA) Assay for Forkhead box O1 (FOXO1) using HepaRG (AID 2283456); conditions: mRNA level, 48 h; actives raise or lower the signal
How it was run: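 HepaRG, 48 h exposure, 8-pt half-log series from 100 uM in 0.5% DMSO, duplicates; Fluidigm qRT-PCR mRNA, housekeeping-normalised; bidirectional fit vs DMSO baseline.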

[7] = read-out: growth arrest and DNA damage 45 (GADD45A), GADD45A (gene 1647); assay: LTEA_HepaRG_GADD45A: Life Technologies and Expression Analysis (LTEA) Assay for growth arrest and DNA damage 45 (GADD45A) using HepaRG (AID 2283458); conditions: mRNA level, 48 h; actives raise or lower the signal
How it was run: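 GADD45A expression was measured by TaqMan qRT-PCR against three housekeeping genes (ACTB, GAPDH, POLR2A) after 48 h treatment of HepaRG cells. Eight-point half-log series up to 100 uM in 0.5% DMSO, run in duplicate.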

[8] = read-out: Forkhead box O3 (FOXO3), FOXO3 (gene 2309); assay: LTEA_HepaRG_FOXO3: Life Technologies and Expression Analysis (LTEA) Assay for Forkhead box O3 (FOXO3) using HepaRG (AID 2283459); conditions: mRNA level, 48 h; actives raise or lower the signal
How it was run: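 qRT-PCR readout of FOXO3 transcript, normalized to three housekeeping genes (ACTB, GAPDH, POLR2A); gain or loss fitted against 0.5% DMSO vehicle. HepaRG cells, 48 h chemical exposure, 8-point half-log series, top 100 uM.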

[9] = read-out: ABC Transporter (ABCB1), ABCB1 (gene 5243); assay: LTEA_HepaRG_ABCB1: Life Technologies and Expression Analysis (LTEA) Assay for ABC Transporter (ABCB1) using HepaRG (AID 2283460); conditions: mRNA level, 48 h; actives raise or lower the signal
How it was run: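 HepaRG, 48 h exposure, 8-pt half-log series from 100 uM, 0.5% DMSO vehicle, duplicates. Readout: ABCB1 transcript by Fluidigm TaqMan qRT-PCR, housekeeping-normalized; bidirectional curve fit vs DMSO baseline.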

[10] = read-out: growth arrest and DNA damage 45 (GADD45B), GADD45B (gene 4616); assay: LTEA_HepaRG_GADD45B: Life Technologies and Expression Analysis (LTEA) Assay for growth arrest and DNA damage 45 (GADD45B) using HepaRG (AID 2283461); conditions: mRNA level, 48 h; actives raise or lower the signal
How it was run: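 Transcript level quantified by Fluidigm TaqMan qRT-PCR with three housekeeping genes for normalization, analyzed for up- or down-regulation against 0.5% DMSO. HepaRG cultures dosed 48 h at eight half-log concentrations up to 100 uM, duplicates.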

[11] = read-out: ABC Transporter (ABCC3), ABCC3 (gene 8714); assay: LTEA_HepaRG_ABCC3: Life Technologies and Expression Analysis (LTEA) Assay for ABC Transporter (ABCC3) using HepaRG (AID 2283462); conditions: mRNA level, 48 h; actives raise or lower the signal
How it was run: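 Transcript level by TaqMan qRT-PCR, normalised to three housekeeping genes, fitted in both directions relative to vehicle. Chemicals tested in duplicate at eight half-log concentrations up to 100 uM for 48 h on HepaRG cells (0.5% DMSO).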

[12] = read-out: ABC Transporter (ABCB11), ABCB11 (gene 8647); assay: LTEA_HepaRG_ABCB11: Life Technologies and Expression Analysis (LTEA) Assay for ABC Transporter (ABCB11) using HepaRG (AID 2283463); conditions: mRNA level, 48 h; actives raise or lower the signal
How it was run: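 HepaRG, 48 h exposure, 8-pt half-log CRC top 100 uM, 0.5% DMSO vehicle, duplicates. Readout: TaqMan qRT-PCR of ABCB11 mRNA, housekeeping-normalized (ACTB/GAPDH/POLR2A). Bidirectional fit vs DMSO baseline.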

[13] = read-out: ABC Transporter (ABCC2), ABCC2 (gene 1244); assay: LTEA_HepaRG_ABCC2: Life Technologies and Expression Analysis (LTEA) Assay for ABC Transporter (ABCC2) using HepaRG (AID 2283464); conditions: mRNA level, 48 h; actives raise or lower the signal
How it was run: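 Endpoint is ABCC2 transcript level from qRT-PCR, normalized to three housekeeping genes and fitted bidirectionally relative to DMSO. Human HepaRG cells received test chemical for 48 h at up to 100 uM (8 points, half-log steps, 0.5% DMSO), duplicate wells.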

[14] = read-out: Broad substrate specificity ATP-binding cassette transporter ABCG2 (Homo sapiens) (UniProt Q9UNQ0); assay: LTEA_HepaRG_ABCG2: Life Technologies and Expression Analysis (LTEA) Assay for ABC Transporter (ABCG2) using HepaRG (AID 2283465); conditions: mRNA level, 48 h; actives raise or lower the signal
How it was run: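 HepaRG, 48 h exposure, 8-pt half-log series from 100 uM, 0.5% DMSO vehicle, duplicates. Readout: ABCG2 transcript by qRT-PCR (Fluidigm array), housekeeping-normalized; bidirectional curve fit relative to DMSO baseline.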

[15] = read-out: ATP-citrate lyase (ACLY), ACLY (gene 47); assay: LTEA_HepaRG_ACLY: Life Technologies and Expression Analysis (LTEA) Assay for ATP-citrate lyase (ACLY) using HepaRG (AID 2283466); conditions: mRNA level, 48 h; actives raise or lower the signal
How it was run: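 qRT-PCR readout of ACLY transcript after 48 h chemical treatment of HepaRG cells; expression normalized to three housekeeping genes. Eight-point half-log series, highest 100 uM, 0.5% DMSO vehicle. Gain or loss fitted against DMSO baseline.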

[16] = read-out: Peroxisomal acyl-coenzyme A oxidase 1 (ACOX1) gene, ACOX1 (gene 51); assay: LTEA_HepaRG_ACOX1: Life Technologies and Expression Analysis (LTEA) Assay for Peroxisomal acyl-coenzyme A oxidase 1 (ACOX1) gene using HepaRG (AID 2283467); conditions: mRNA level, 48 h; actives raise or lower the signal
How it was run: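 HepaRG, 48 h chemical exposure, 8-pt half-log series from 100 uM top, 0.5% DMSO vehicle, duplicates. Readout: ACOX1 mRNA by Fluidigm qRT-PCR, housekeeping-normalized; bidirectional fit vs DMSO baseline.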

[17] = read-out: Alkaline Phosphatase, Placental (ALPP) gene, ALPP (gene 250); assay: LTEA_HepaRG_ALPP: Life Technologies and Expression Analysis (LTEA) Assay for Alkaline Phosphatase, Placental (ALPP) gene using HepaRG (AID 2283468); conditions: mRNA level, 48 h; actives raise or lower the signal;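 on AC50: differentiated human HepaRG liver cells in serum-free induction medium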
How it was run: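 ALPP transcript level, measured by qRT-PCR and normalized to three housekeeping genes (ACTB, GAPDH, POLR2A), after 48 h dosing of differentiated HepaRG in serum-free induction medium. Top concentration 100 uM with half-log dilutions (8 points, 0.5% DMSO, duplicates); bidirectional fitting relative to DMSO.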

[18] = read-out: Cytochrome P450 (CYP1A1), CYP1A1 (gene 1543); assay: LTEA_HepaRG_CYP1A1: Life Technologies and Expression Analysis (LTEA) Assay for Cytochrome P450 (CYP1A1) using HepaRG (AID 2283454); conditions: mRNA level, 48 h; actives raise or lower the signal
How it was run: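 CYP1A1 transcript levels measured by Fluidigm qRT-PCR against three housekeeping genes, 48 h after chemical dosing of human HepaRG cells (highest concentration 100 uM, half-log steps, 0.5% DMSO vehicle). Gain or loss of signal fitted relative to DMSO.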

[19] = CEETOX_H295R_TESTO: CeeTox H295R High-throughput Steroidogenesis Assay for Testosterone (TESTO) (AID 2283457); conditions: actives raise or lower the signal
How it was run: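 Testosterone secreted into the medium over 48 h by H295R cells (maximum passage 10) was quantified by LC-MS/MS after MTBE extraction. Fitted in both directions against DMSO, with concentrations diluted until MTT viability was ≥70%.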

Chain of Broad substrate specificity ATP-binding cassette transporter ABCG2 (Homo sapiens) (Q9UNQ0 whole entry, looked up): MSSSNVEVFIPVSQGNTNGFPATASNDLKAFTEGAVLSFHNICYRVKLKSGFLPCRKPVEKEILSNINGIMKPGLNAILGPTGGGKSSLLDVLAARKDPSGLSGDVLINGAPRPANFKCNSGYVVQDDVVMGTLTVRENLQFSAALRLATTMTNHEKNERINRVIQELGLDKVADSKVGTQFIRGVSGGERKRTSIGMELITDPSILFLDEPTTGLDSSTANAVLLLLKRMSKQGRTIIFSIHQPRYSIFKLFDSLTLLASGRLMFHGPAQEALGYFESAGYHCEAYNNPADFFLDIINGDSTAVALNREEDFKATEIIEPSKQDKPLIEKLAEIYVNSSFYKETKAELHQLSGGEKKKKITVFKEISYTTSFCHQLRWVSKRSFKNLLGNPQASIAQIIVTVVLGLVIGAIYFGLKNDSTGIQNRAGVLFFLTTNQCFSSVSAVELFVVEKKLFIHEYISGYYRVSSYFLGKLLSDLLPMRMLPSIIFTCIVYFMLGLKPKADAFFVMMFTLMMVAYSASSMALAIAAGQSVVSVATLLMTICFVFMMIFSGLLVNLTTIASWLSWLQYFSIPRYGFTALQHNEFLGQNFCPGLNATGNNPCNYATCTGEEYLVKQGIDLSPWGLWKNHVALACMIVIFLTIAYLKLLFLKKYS

COP(N)(=O)SC (configuration not stated)
outcome [1]: inactive
outcome [2]: inactive
outcome [3]: inactive
outcome [4]: inactive
outcome [5]: inactive
outcome [6]: inactive
outcome [7]: inactive
outcome [8]: inactive
outcome [9]: inactive
outcome [10]: inactive
outcome [11]: inactive
outcome [12]: inactive
outcome [13]: inactive
outcome [14]: inactive
outcome [15]: inactive
outcome [16]: inactive
outcome [17]: inactive

COC(=O)C=C(C)OP(=O)(OC)OC
outcome [1]: inactive
outcome [2]: inactive
outcome [3]: inactive
outcome [4]: inactive
outcome [5]: inactive
outcome [6]: inactive
outcome [7]: inactive
outcome [8]: inactive
outcome [9]: inactive
outcome [10]: inactive
outcome [11]: inactive
AC50 [12]: 21.4 µM (active)
outcome [13]: inactive
outcome [14]: inactive
outcome [15]: inactive
outcome [16]: inactive
outcome [17]: inactive

CC(C)Oc1cc(-n2nc(C(C)(C)C)oc2=O)c(Cl)cc1Cl
AC50 [2]: 84.1 µM (active)
outcome [3]: inactive
AC50 [4]: 50 µM (active)
AC50 [18]: 13.2 µM (active)
outcome [5]: inactive
outcome [6]: inactive
outcome [19]: inactive
outcome [7]: inactive
outcome [8]: inactive
AC50 [9]: 1.25 µM (active)
AC50 [10]: 4.73 µM (active)
outcome [11]: inactive
AC50 [12]: 58.8 µM (active)
AC50 [13]: 2.52 µM (active)
AC50 [14]: 26 µM (active)
AC50 [15]: 77.4 µM (active)
AC50 [16]: 19.8 µM (active)
AC50 [17]: 69.8 µM (active)
